Consider 69 compounds from ChEMBL document CHEMBL4513216, “Probing the Open Global Health Chemical Diversity Library for Multistage-Active Starting Points for Next-Generation Antimalarials” (ACS Infect Dis, 2020).

The structures appear in SMILES notation. Screen size: about 69,000 compounds; about 8,600 (12%) showed an effect of 50% or more. For the sample, strong results were picked, then their nearest neighbours and some compounds at random.

The test system of this experiment is Plasmodium berghei. Briefly: Screen against P. berghei liver stage (PbLuc), transformed with Luciferase, at 10uM. The experiment is classed as functional, HepG2. The settings on record: tested at 10 uM.
On to `COCC(=O)N(C)Cc1nc(N(C)C)ncc1-c1ccncc1`, for which the INHIBITION is given as -3.53%.

On to `N[C@@H](Cc1c[nH]cn1)C(=O)N1CCC(Oc2ccc(F)cc2)CC1`, for which the INHIBITION is listed as 42.8%.

Consider `Cn1cc(CN2CC[C@H]3O[C@H](C(=O)NC4CC4)CC[C@H]32)c2ccccc21`, for which the INHIBITION turned out to be 66.8%.

On to `O=C(C1CCOC1)N1C[C@H]2CN(Cc3nccs3)C[C@H]2C1` (some centres undefined), for which the INHIBITION stood at 17.1%.

`Cn1ccnc1CNC(=O)N(CCCO)C1CCCc2ccccc21` (centres undefined): the INHIBITION is reported as -17.4%.

For the compound `CC(NC(=O)C1CCN(S(N)(=O)=O)CC1)c1cccc(OC(F)F)c1` (centres undefined), the INHIBITION is listed as 17%.

Take `Cc1ccc2cc(C(=O)N3CCN(C(=O)N(C)C)CC3)ccc2n1`: the INHIBITION came to 70.3%.

Turning to `Cc1nc(C2CCCN2Cc2cc(Cl)c3c(c2)OCCCO3)no1` (centres undefined), the INHIBITION stood at 52.2%.

As for `COc1ccc(F)c(CN2CCCC(O)(CNCc3ccon3)C2=O)c1` (centres undefined), the INHIBITION is listed as 52%.

On to `CC(NC(=O)COC1CCCC1)c1nc(-c2ccccc2)c[nH]1` (centres undefined), for which the INHIBITION was -43.3%.

Consider `O=C(NCC1CC1)N1CCN(Cc2ccc3c(c2)OCCO3)CC1`, for which the INHIBITION is 13.9%.

Regarding `O=S(=O)(C1CC1)N1CCC2(COCc3cnc(N4CCOCC4)nc32)C1` (centres undefined), the INHIBITION is given as -8.69%.

For the compound `O=C(c1cnccn1)N1CCCC2(CCCN2Cc2cccnc2)C1` (centres undefined), the INHIBITION was -8.85%.

Consider `O=C(NCc1cccnc1-n1cncn1)c1cncc(Br)c1`, for which the INHIBITION worked out at 43.8%.

For `COC1COC2(CCN(C(=O)c3cnc(C)cn3)CC2)C1` (centres undefined), the INHIBITION is recorded as -21.7%.

As for `Cc1ccc(CC(=O)N2CCOCC2c2c(C)n[nH]c2C)cc1` (centres undefined), the INHIBITION is recorded as 67.5%.

As for `c1cc(OCc2ccc3c(c2)OCO3)ccc1CNC1CC1`, the INHIBITION was 73.4%.

As for `O=C(N1CCCCC1)N1CCN(c2ccc(Cl)nn2)C(=O)C1`, the INHIBITION came out at 30%.

Take `FC(F)(F)c1cccc(CNc2nccc(C(F)(F)F)n2)c1`: the INHIBITION is given as -24.2%.

Regarding `c1cnc(N2CCC3(CC2)CC(NCC2CC2)c2ccccc23)nc1` (centres undefined), the INHIBITION was 88.1%.

With `COc1cc(CNCCc2nc(C)cs2)cc2c1OCCO2`, the INHIBITION is given as 31%.

Take `CCC(C)(C)NC(=O)c1nnn(-c2cccc3c2CCN(C)C3)c1C`: the INHIBITION was 36.3%.

Regarding `FC(F)CNc1cnc(C2CCCN2)cn1` (centres undefined), the INHIBITION was found to be 5.15%.

Consider `Cc1cc(N2CCOC(c3ccncn3)C2)ncn1` (centres undefined), for which the INHIBITION is given as 26.7%.

In the case of `Cc1nc(CN2CCCC(CCc3c(F)cccc3F)C2)c[nH]1` (centres undefined), the INHIBITION was 25.1%.

With `CCOCC1CN(CC2CC2)Cc2nn(C)cc21` (centres undefined), the INHIBITION came to 52%.

On to `Cc1cc(C)n(CC2CCCN2CCCS(C)(=O)=O)n1` (centres undefined), for which the INHIBITION was 3.5625%.

`CCN(C)C[C@@H]1CN(S(=O)(=O)c2ccc(OC)cc2)C[C@@H]1CO`: the INHIBITION was 39.4%.

For `CCS(=O)(=O)N1C[C@H]2CN(Cc3cccnc3)C(=O)[C@H]2C1`, the INHIBITION is recorded as -28.2%.

Take `Cc1n[nH]c(C)c1CCC(=O)N[C@@H]1CCC[C@@H](Oc2ccccc2)[C@@H]1O`: the INHIBITION is given as -18.8%.

`CCOCC1CN(Cc2ccc3c(c2)OCO3)Cc2nccn2C1` (centres undefined): the INHIBITION came to 29%.

As to `CCN(C(=O)C(C)S(=O)(=O)Cc1nc(C)no1)c1ccccc1` (centres undefined), the INHIBITION was 26.9%.

Turning to `Cc1cc(C(=O)N(C)CCCn2cccn2)nc(N)n1`, the INHIBITION was 64.1%.

Take `CCOc1ncccc1NC(=O)N1CCN(c2cccc(C)c2C)CC1`: the INHIBITION is listed as 90.4%.

Take `Cc1nc(C(=O)N2CCCC(n3cncn3)C2)cs1` (centres undefined): the INHIBITION is reported as 31.1%.

With `Cc1nc(CN2C(=O)COC3(CCN(Cc4nccs4)CC3)C2C)cs1` (centres undefined), the INHIBITION amounted to 15.1%.

In the case of `CCc1nc(CCNC(=O)Nc2ccc(C(=O)NC)cc2)cs1`, the INHIBITION came out at 57.7%.

Consider `COc1c[nH]c(C(=O)N2CCN(c3cccc(Cl)c3)CC2)cc1=O`, for which the INHIBITION came to 38.8%.

For `CC[C@@H](C)[C@H](NC(=O)NC1CCS(=O)(=O)C1)C(=O)NCc1ccncc1` (some centres undefined), the INHIBITION is reported as -41.2%.

Consider `CC(C)(C)c1nc(CN2CCc3onc(-c4cccc(F)c4)c3C2)no1`, for which the INHIBITION was determined as 67.7%.

On to `CCC(CO)N(Cc1ccccn1)Cc1c[nH]nc1-c1ccc(F)cc1` (centres undefined), for which the INHIBITION was found to be 78.9%.

For `CCc1ncc(C(=O)N2CCCN(C3CCCC3)CC2)cn1`, the INHIBITION is listed as 43.6%.

On to `COCCOCC(=O)N1C[C@@H]2CC[C@H](Oc3ccccc3F)[C@@H]2C1`, for which the INHIBITION came to 15.9%.

As for `CC1(C(N)=O)CN(CC2CCC2)CCO1` (centres undefined), the INHIBITION is given as -1.75%.

Take `CCc1cc(N[C@H](C(N)=O)C(C)C)n2nc(C)c(C)c2n1`: the INHIBITION is recorded as 16.3%.

In the case of `CC(C)c1nnc2n1CC(CNc1cnc3ccccc3n1)CC2` (centres undefined), the INHIBITION is 43.4%.

In the case of `CC(=O)N(Cc1noc(C)n1)C1CCN(Cc2ccon2)C1` (centres undefined), the INHIBITION stood at 65.5%.

Take `Cn1cc(CN2C[C@@H]3OCCN(c4ncccn4)[C@@H]3C2)cn1`: the INHIBITION is recorded as 83.5%.

As to `CN1CCCC(c2nccnc2-c2cccc(C(F)(F)F)c2)C1` (centres undefined), the INHIBITION was determined as 19.64%.

As to `CN(Cc1ccncc1)C(=O)CCNS(=O)(=O)c1cccnc1`, the INHIBITION is reported as 20.9%.

Consider `CCCN1C[C@H](NC(=O)c2cccs2)[C@@H](c2ccc(OC)cc2)C1`, for which the INHIBITION amounted to 31.6%.

As for `Cc1nc2cc(O)nn2c(C)c1CCC(=O)N(C)CCC(C)C`, the INHIBITION came out at -57.5%.

As for `CC1CN(c2ncnc3c2cnn3C)CCN1c1nccs1` (centres undefined), the INHIBITION is 5.91%.

As to `COc1ccc(CNc2nc(C3CC3)no2)cc1OC`, the INHIBITION stood at 25.6%.

Turning to `Cc1nnc(NC(=O)CSCc2cc(=O)n3ccccc3n2)s1`, the INHIBITION was determined as 27.5%.

Turning to `Cc1ccc(CNC2CCc3[nH]c(=O)ccc3C2)cc1C` (centres undefined), the INHIBITION is given as 40.1%.

`COc1ccc(CN2C[C@@H]3OCCN(CCN4CCCC4)[C@@H]3C2)cc1`: the INHIBITION turned out to be 82.3%.

Consider `O=C(CN1CCC[C@@H]1C(=O)O)NCCOc1cccc(C(F)(F)F)c1`, for which the INHIBITION worked out at -0.18%.

In the case of `O=C(NCc1ncc[nH]1)c1c(F)cccc1I`, the INHIBITION stood at 25.5%.

For the compound `CCN(Cc1cnn(C)c1)S(=O)(=O)N1CCCC1c1ccco1` (centres undefined), the INHIBITION is given as 27.5%.

For `CCOc1ccc(Cl)c(C(=O)NCCS(N)(=O)=O)n1`, the INHIBITION amounted to 35.3%.

Consider `Cc1cc(F)c(S(=O)(=O)Nc2ccn(CCCC#N)n2)cc1F`, for which the INHIBITION is recorded as 30.5%.

In the case of `COc1ccccc1CN1CC[C@]2(C[C@H](OC)CO2)C1`, the INHIBITION came out at -29.2%.

Consider `Cc1cc(C)n2cc(CN3CCC(N4CCN(C)C4=O)CC3)nc2n1`, for which the INHIBITION was 39.1%.

`CCOC1COC2(CCN(Cc3ccco3)CC2)C1` (centres undefined): the INHIBITION was -2.35%.

On to `CN(C)S(=O)(=O)NCc1cccnc1Oc1ccc(F)cc1F`, for which the INHIBITION was found to be 31.7%.

`c1cc(CNc2cnc(C3CCCN3)cn2)ccn1` (centres undefined): the INHIBITION came out at 3.03%.

As for `CC(C(=O)Nc1ccc(N2CCCC2)nc1)n1cccn1` (centres undefined), the INHIBITION was determined as 9.54%.

With `Cc1noc(C)c1CN(C)Cc1nc(N)c2ccccc2n1`, the INHIBITION is 20.9%.
